Measured potencies and affinities stand elsewhere.
molecular target: Protein S100-A4 (Homo sapiens) (UniProt P26447); test: human S100A4 peptide interaction inhibition curves – biochemical, fluorescence polarization, cherry-picked hits, dose response (AID 687001); details: FP, S100A4/TAMRA-myosin IIA peptide binding; series mostly up to 11 µM; activity change, negative = inhibition: at the top concentration;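 note: 0% = DMSO neutral control wells and -100% = TFP positive control wells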
Sequence (P26447 whole entry, looked up): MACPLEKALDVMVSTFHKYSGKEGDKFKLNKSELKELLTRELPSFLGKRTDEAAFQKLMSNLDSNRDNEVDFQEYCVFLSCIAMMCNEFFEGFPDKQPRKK

Activity change, negative = inhibition, inactive:
COCC(=O)N[C@H]1C=C[C@@H](CC(=O)OC)O[C@@H]1CO -0.487%
O=C(NCCOc1ccccc1)C1CCC(=O)N(CCCN2CCOCC2)C1 (stereo not drawn) -3.56%
CC(C)(C)[C@H]1COC(=O)CC/C=C\C[C@H](CC(=O)N(CCO)Cc2ccccc2)C(=O)N1 -3.22%
CCCCNC(=O)CNC(=S)N(CCCN1CCOCC1)Cc1cccs1 -2.25%
COc1ccc(CN(C)C[C@H]2Oc3c(NC(=O)NC(C)C)cccc3C(=O)N([C@H](C)CO)C[C@H]2C)cc1 -3.85%
CC(C)CC#Cc1ccc2c(c1)O[C@@H](CN(C)C(=O)Nc1ccccc1)[C@@H](C)CN([C@H](C)CO)S2(=O)=O 9.65%
CNC[C@H]1Oc2c(NC(=O)Nc3ccc(C(F)(F)F)cc3)cccc2C(=O)N([C@@H](C)CO)C[C@H]1C 9.1%
Cc1ccccc1NC(=O)C1CCN(S(=O)(=O)c2ccc3c(c2)NC(=O)C(C)S3)CC1 (stereo not drawn) 47.4%
CCCC(=O)Nc1ccc2c(c1)C(=O)N(C)C[C@H](OC)[C@H](C)CN(Cc1ccccc1)[C@@H](C)CO2 2.23%
CCCNC(=O)Nc1ccc2c(c1)OC[C@@H](C)N(C(=O)C1CC1)C[C@H](C)[C@@H](OC)CN(C)C2=O 1.76%
O=C(NCCNC(=O)c1cccc(O)c1)c1cccc(O)c1 -2.43%
O=Cc1ccc(N2N=C(c3ccccc3)CC2c2ccccc2)cc1 (stereo not drawn) -2.17%
Cc1ccc(S(=O)(=O)N(C)C[C@@H]2OCCCC[C@@H](C)Oc3ccc(NS(C)(=O)=O)cc3C(=O)N([C@@H](C)CO)C[C@@H]2C)cc1 0.697%
O=C(CN1C(=O)/C(=C/c2ccccc2Cl)SC1=S)NC1C=CS(=O)(=O)C1 (stereo not drawn) 17.7%
Cc1cc(C)nc(NC(=O)CCN2C(=O)c3ccccc3S2(=O)=O)n1 -0.83%
O=S(=O)(NCCN1CCOCC1)c1ccc(-c2ccc(S(=O)(=O)NCCN3CCOCC3)cc2)cc1 -2.5%
CC(C)[C@H](NC(=O)N1CCn2c1nc1ccccc12)C(=O)NCc1ccccc1Cl 5.14%
CC(C)NC(=O)N(C)C[C@H]1Oc2ccc(NC(=O)CCCN(C)C)cc2C(=O)N([C@H](C)CO)C[C@H]1C -0.211%
COc1cc(C(=O)NCCc2ncccc2C)ccc1OC1CCN(C(C)=O)CC1 -2.25%
CC1(C(=O)Nc2cnc3ccccc3c2)CCN1Cc1cc2ccccc2o1 (stereo not drawn) 5.98%
Cc1cc(C(=O)NC2CCCN(Cc3ccc(Cl)cc3)C2)n(C)n1 (stereo not drawn) -0.775%
Cc1ccc(S(=O)(=O)NCc2ccccc2)cc1C(=O)NCC1CCCO1 (stereo not drawn) -6.65%
O=C(CSc1ccc(Cl)cc1)NC1CC1 -3.42%

Reference: PubChem BioAssay AID687001 (Broad Institute, 2013)
